Measured values published in the supplement of paper PMC12340641.

Assays:
[1] = molecular target: IKZF1 (dCK*-IKZF1 fusion in HEK293FT) (UniProt Q13422); assay: inhibition of IKZF1 HTRF signal (DMSO = 0%, pomalidomide 10 uM = 100%); higher = lower IKZF1 protein level; conditions: compound concentration: 5 uM, overnight (~20 h)
Outline: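 For percent inhibition of IKZF1 signal, each plate was normalised to vehicle and to a reference degrader. Cells were HEK293FT stably expressing an IKZF1 fusion, plated at 2000/well in 384-well format and treated overnight at 37 °C with 5 μM compound, one well each. Lysates were probed overnight with a commercial HTRF total-IKZF1 antibody kit, with the 665/620 nm ratio background-subtracted and vehicle and degrader fixed at 0% and 100%.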

HEK293FT dCK*-only = assay: relative growth in counter assay (no AraC = 100%, AraC + DMSO = 0%); higher = more growth rescue independent of IKZF1; conditions: compound concentration: 5 uM; AraC concentration: 0.3 uM; overnight pretreatment + 4 days AraC
Outline: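 HEK293FT cells carrying only an engineered kinase construct were plated at 300 per well (384-well) and given 5 μM compound 2 h later. Following overnight at 37 °C, a nucleoside suicide substrate (0.3 μM) plus medium was added for 4 days. Hoechst 33342-stained nuclei were imaged and counted on day 5, with 100% assigned to wells without suicide substrate and 0% to substrate plus vehicle on each plate.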

HEK293FT dCK*-IKZF1 = assay: relative growth recovery (pomalidomide 10 uM = 100%, DMSO = 0%); higher = more growth rescue (IKZF1 fusion degradation); conditions: compound concentration: 5 uM; AraC concentration: 0.3 uM; overnight pretreatment + 4 days AraC
Outline: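 Means of duplicates from different days are given for growth recovery, normalised per plate against a reference degrader and vehicle. The reference degrader set the 100% level and vehicle the 0% level. HEK293FT cells stably expressing a deoxycytidine kinase–IKZF1 fusion (300/well, 384-well) received 5 μM compound 2 h after seeding and, after overnight at 37 °C, 0.3 μM of a nucleoside suicide substrate plus medium for 4 days. Nuclei stained with Hoechst 33342 were then counted by whole-well imaging on day 5.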

Sequence of IKZF1 (dCK*-IKZF1 fusion in HEK293FT) (Q13422 whole entry, looked up, the tested form may be a part): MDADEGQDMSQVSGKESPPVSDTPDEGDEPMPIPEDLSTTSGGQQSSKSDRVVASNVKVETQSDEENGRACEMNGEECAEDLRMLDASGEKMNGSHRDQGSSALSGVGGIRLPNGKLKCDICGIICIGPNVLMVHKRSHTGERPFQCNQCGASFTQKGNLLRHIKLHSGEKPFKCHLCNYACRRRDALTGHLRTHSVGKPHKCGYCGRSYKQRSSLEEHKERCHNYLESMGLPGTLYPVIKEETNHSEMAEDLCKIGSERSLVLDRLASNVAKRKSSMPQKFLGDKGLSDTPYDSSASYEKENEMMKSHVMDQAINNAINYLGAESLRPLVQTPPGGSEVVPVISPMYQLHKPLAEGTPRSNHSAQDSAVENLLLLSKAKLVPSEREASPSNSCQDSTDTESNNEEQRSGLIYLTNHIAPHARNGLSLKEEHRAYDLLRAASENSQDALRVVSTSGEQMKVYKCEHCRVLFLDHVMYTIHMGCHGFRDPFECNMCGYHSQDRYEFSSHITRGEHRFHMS

Compound	inhibition of IKZF1 HTRF signal [1] [%]	relative growth in counter assay (HEK293FT dCK*-only) [%]	relative growth recovery (HEK293FT dCK*-IKZF1) [%]
C1CCC(C(CC2CCCCN2)C2CCCCC2)CC1 (stereo unspecified)	11.6	-1.13	-2.33
CO/N=C1\C[C@]2(C[C@@H]3C[C@@H](C/C=C(\C)C[C@@H](C)/C=C/C=C4\CO[C@@H]5[C@H](O)C(C)=C[C@@H](C(=O)O3)[C@]45O)O2)O[C@H](/C(C)=C/C(C)C)[C@H]1C	-19.4	-0.37	-1.09
CC(CN(C)C)CN1c2ccccc2Sc2ccccc21 (stereo unspecified)	-50.1	1.07	-2.14
CCCSc1ccc2[nH]c(NC(=O)OC)nc2c1	-15.2	-32.2	-11.2
O=C2[C@]([C@]3=CC(Cl)=CC=C3OC)(F)C1=CC=C(C(F)(F)F)C=C1N2 [flindokalner]	-26.1	-5.3	-1.65
CC(CN(C)C)CN1c2ccccc2Sc2ccccc21 (stereo unspecified) [trimeprazine]	15.3	7.5	-1.37
CCN(CC)c1ccc(C(=C2C=CC(=[N+](CC)CC)C=C2)c2ccccc2)cc1 [Brilliant Green]	79.8	-35	-14.4
CN(C)CCC=C1c2ccccc2CCc2ccccc21	8.98	-1.73	0.57
COc1cc(NS(C)(=O)=O)ccc1Nc1c2ccccc2nc2ccccc12	-14.1	-35.1	-13.2
CC(C)/N=c1/cc2n(-c3ccc(Cl)cc3)c3ccccc3nc-2cc1Nc1ccc(Cl)cc1 [Clofazimine]	6.09	3.02	-0.03
Cc1nnsc1C(=O)Nc1ccc(-n2nc(C(F)(F)F)cc2C(F)(F)F)cc1	-28.9	3.65	0.005
C=CCc1ccc(O)c(-c2cc(CC=C)ccc2O)c1 [Magnolol]	-27.1	-9.5	2.08
COCCOC(=O)C1=C(C)NC(C)=C(C(=O)OC/C=C/c2ccccc2)C1c1cccc([N+](=O)[O-])c1 (stereo unspecified) [cilnidipine]	-8.24	-4.05	-0.035
CCCNC(=O)NS(=O)(=O)c1ccc(Cl)cc1	-35.8	-2.41	1.51
CCCCCCc1ccc(O)cc1O	-30.8	4.87	2.99
Cc1cc(Nc2ncc(Cl)c(Nc3ccccc3S(=O)(=O)C(C)C)n2)c(OC(C)C)cc1C1CCN(CC(=O)NCCOCCOCCOCCOCCOCCNc2cccc3c2C(=O)N(C2CCC(=O)NC2=O)C3=O)CC1 (stereo unspecified)	54.5	6.9	64.6

Compound	inhibition of IKZF1 HTRF signal [1] [%]	relative growth in counter assay (HEK293FT dCK*-only) [%]	relative growth recovery (HEK293FT dCK*-IKZF1) [%]
NS(=O)(=O)Cc1noc2ccccc12 [zonisamide]	-28.2	2.4	-2.26
O=C(NCCO[N+](=O)[O-])c1cccnc1	-26.3	-5.9	-1.74
CCc1oc2ccccc2c1C(=O)c1cc(Br)c(O)c(Br)c1	11.6	-6.05	-2.28
CC(C)(C)CC(C)(C)c1ccc(O)c(Cc2ccc(Cl)cc2Cl)c1	115	-6.45	-7.76
Nc1ncn([C@H]2C[C@H](O)[C@@H](CO)O2)c(=O)n1 [Decitabine]	12	-31.4	-11.4
CCCCCCCCNC(C)C(O)c1ccc(SC(C)C)cc1 (stereo unspecified)	-32.8	7.28	-0.84
O=c1[nH]c2ccccc2n1C1CCN(CCOc2ccccc2)CC1 [oxiperomide]	23.7	-11.6	2.25
CCN1CCN(Cc2ccc(-c3cc4c(N[C@H](C)c5ccccc5)ncnc4[nH]3)cc2)CC1	-37.1	-18.1	-8.18
O=c1n(CC2CO2)c(=O)n(CC2CO2)c(=O)n1CC1CO1 (stereo unspecified) [Triglycidyl isocyanurate]	30.6	-31.7	-10.8
COC(=O)C1=C(C)NC(C)=C(C(=O)OC(C)C)C1c1cccc2nonc12 (stereo unspecified) [isradipine]	-28.6	-4.67	1.6
COc1cc([C@@H]2c3cc4c(cc3[C@@H](O[C@@H]3O[C@@H]5CO[C@@H](C)O[C@H]5[C@H](O)[C@H]3O)[C@H]3COC(=O)[C@H]23)OCO4)cc(OC)c1O [Etoposide]	-29.2	-34.7	-12.5
CC1(C)Oc2ccc(C#N)cc2[C@H](N(Cc2ncc[nH]2)c2ccc(Cl)cc2)[C@H]1O	-30.7	-4.85	1.01
Cc1ccc2c(Cl)cc(Cl)c(O)c2n1	14	-5.48	0.855
O=S(=O)(O)CCSSCCS(=O)(=O)O	-1.7	-2.36	0.365
Nc1nc(N)c2nc(-c3cccc(O)c3)cnc2n1	28.6	-10.5	-2.13
FC(F)(F)c1cc(NC(=S)Nc2ccc(Br)cc2-c2nnn[nH]2)cc(C(F)(F)F)c1	-39	-37.2	-1.23
